Measurements published in PMC4336329 (PLoS ONE, 2015).
In all, about 310,000 compounds went through this assay and about 2,200 (0.71%) showed an effect of 50% or more. Effects have a minus sign here. The sample as a whole holds a higher share of strong results than the screen did.

Each compound was assayed against human ether-à-go-go-related gene (hERG) potassium channel (human, UniProt Q12809) (assay: primary screen, population patch clamp on CHO cells stably expressing hERG; higher = less effect of the substance).
Chain of human ether-à-go-go-related gene (hERG) potassium channel (Q12809 whole entry, looked up): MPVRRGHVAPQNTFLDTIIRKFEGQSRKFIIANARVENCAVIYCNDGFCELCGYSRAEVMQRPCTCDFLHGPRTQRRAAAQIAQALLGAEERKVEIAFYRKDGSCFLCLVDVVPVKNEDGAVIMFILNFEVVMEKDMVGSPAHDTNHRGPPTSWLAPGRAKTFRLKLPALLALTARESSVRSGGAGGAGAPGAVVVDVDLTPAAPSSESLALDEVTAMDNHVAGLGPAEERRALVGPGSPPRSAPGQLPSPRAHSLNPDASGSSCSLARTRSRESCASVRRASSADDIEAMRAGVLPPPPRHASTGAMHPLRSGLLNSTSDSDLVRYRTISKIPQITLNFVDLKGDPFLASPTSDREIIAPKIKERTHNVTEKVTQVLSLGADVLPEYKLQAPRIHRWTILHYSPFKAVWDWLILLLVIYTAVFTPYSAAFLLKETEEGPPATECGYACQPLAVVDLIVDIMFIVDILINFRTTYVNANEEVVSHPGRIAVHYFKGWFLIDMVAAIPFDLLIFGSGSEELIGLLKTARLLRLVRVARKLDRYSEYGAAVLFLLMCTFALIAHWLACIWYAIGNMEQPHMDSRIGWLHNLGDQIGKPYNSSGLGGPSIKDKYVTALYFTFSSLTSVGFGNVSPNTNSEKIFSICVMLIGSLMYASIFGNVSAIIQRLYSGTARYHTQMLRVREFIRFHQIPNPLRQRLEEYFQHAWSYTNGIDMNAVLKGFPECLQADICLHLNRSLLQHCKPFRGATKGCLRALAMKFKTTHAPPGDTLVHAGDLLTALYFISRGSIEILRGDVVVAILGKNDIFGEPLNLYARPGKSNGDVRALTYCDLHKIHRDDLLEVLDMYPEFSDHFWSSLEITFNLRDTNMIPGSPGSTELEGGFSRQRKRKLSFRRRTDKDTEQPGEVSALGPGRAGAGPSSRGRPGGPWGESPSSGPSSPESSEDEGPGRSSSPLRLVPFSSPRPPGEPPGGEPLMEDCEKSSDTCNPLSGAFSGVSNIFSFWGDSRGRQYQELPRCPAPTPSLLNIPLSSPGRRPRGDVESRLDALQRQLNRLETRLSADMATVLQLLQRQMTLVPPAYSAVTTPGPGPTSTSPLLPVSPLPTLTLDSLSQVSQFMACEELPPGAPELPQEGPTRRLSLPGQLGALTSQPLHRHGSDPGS
Description: Briefly, Chinese hamster ovary (CHO) cells stably expressing the hERG channel were dislodged from tissue culture flasks and dispensed into PPC plates. […] During the recording, background leak currents were estimated by a 100 ms step to -80 mV from an initial holding potential of -70 mV and subtracted from the subsequent current measurement. The campaign was conducted in two phases using slight differences in recording protocol. In the first phase, the initial voltage pulse used a 100 ms step to -30 mV from a holding potential of -70 mV, a 2 s conditioning step to +25 mV, and a 2 s test step to -30 mV. During the second phase of the screen, the potential during the conditioning step was raised to +45 mV. In both phases of the campaign, a secondary voltage pulse was applied using the same parameters as the second phase initial pulse. The initial and secondary pulses were applied in the absence of compound, and upon application of 1 μM and 10 μM test concentrations. Small molecule effects on hERG current density were quantified by […].

Row | SMILES | hERG current change (%, negative = inhibition) at 1uM
1 | O=c1c2ccccc2[nH]c(=S)n1CCCN1CCC(Cc2ccccc2)CC1 | -52%
2 | CCCc1cc(=O)oc2cc(C)cc(OCC(=O)Nc3ccc(CN4CCOCC4)cc3)c12 | 10.4%
3 | COC(=O)C(CC(C)C)NC(=O)c1ccc([N+](=O)[O-])cc1 (centres unmarked) | 0.193%
4 | CC1=C(C(=O)Nc2ccccc2F)C(c2ccsc2)C2=C(CC(C)(C)CC2=O)N1 (centres unmarked) | 1.33%
5 | CC1(C)CC2(CC(c3ccccc3)Oc3cc(O)ccc32)NC(=S)N1 (centres unmarked) | 6.06%
6 | CCN(CC)CCN(C(=O)C1=COCCO1)c1nc2cc3c(cc2s1)OCO3.Cl | -63.3%
7 | Cc1[nH]c2ccccc2c1C(=O)CN1CCN(C/C=C/c2ccccc2)CC1 | -50.4%
8 | CCOc1ccc(N2CC(C(=O)N3CCN(c4ccccn4)CC3)CC2=O)cc1 (centres unmarked) | -9.35%
9 | OC(CNCCNc1ncccc1C(F)(F)F)COc1ccc(F)cc1 (centres unmarked) | -25.6%
10 | Cc1nccn1CC(O)COc1ccc([N+](=O)[O-])cc1 (centres unmarked) | -41.3%
11 | Cl.O=[N+]([O-])c1ccccc1/C=N/NC1=NCCCCC1 | -0.325%
12 | Cc1sc2ncnc(NCCN3CCOCC3)c2c1C.O=C(O)C(=O)O | 9.44%
13 | CCCCOP(=O)(OCCCC)C(O)c1ccc(N(C)C)cc1 (centres unmarked) | 12.5%
14 | O=C(CNC(=S)N(CCCN1CCOCC1)Cc1cccs1)NCc1ccccc1Cl | -35.5%
15 | COc1ccccc1N1CCN(S(=O)(=O)c2cc(Br)cnc2N)CC1 | 15.3%
16 | COc1ccc(CCNC(=O)/C=C/c2ccc3ccccc3n2)cc1OC | 10.9%
17 | COc1ccc(CCNCC(O)COc2c(C)cccc2C)cc1OC.O=C(O)C(=O)O (centres unmarked) | 7.9%
18 | COc1ccccc1N1CCN(CCCCOc2cccc3ccccc23)CC1.Cl | 9.44%
19 | CCCc1cc(=O)oc2cc(C)cc(OCC(=O)NCCCn3ccnc3)c12 | -66.7%
20 | CC1CCCN(CCOCCOc2ccc(Br)cc2Cl)C1.O=C(O)C(=O)O (centres unmarked) | -7.22%
21 | COc1cccc(NC(=O)CSc2nc3c(sc4ccccc43)c(=O)n2CCCN2CCCC2)c1 | -3.14%
22 | COC(=O)C1=C(C)Nc2nc3ccccc3n2C1c1ccccc1F (centres unmarked) | 8.31%

Row | SMILES | hERG current change (%, negative = inhibition) at 1uM
23 | CCn1cc(CCCC(=O)NCc2ccc(OC)cc2)c2ccccc21 | 15.1%
24 | O=C(Nc1ccnn1C1CCN(CCCC2CCCC2)CC1)c1ccccc1Cl | -99%
25 | CCn1nc(NC(=O)COC)c2cc3cc(C)ccc3nc21 | 9.09%
26 | COc1ccc(C2NCCc3[nH]cnc32)cc1 (centres unmarked) | 0.887%
27 | Fc1ccc(CN2CCCCCCC2)c(F)c1 | 14.2%
28 | CN1CCN(CC(=O)Nc2ccc(Cl)cc2C(=O)c2ccccc2)CC1 | -83.3%
29 | CCOCCCNC(=O)CNC(=S)N(Cc1ccccc1F)C1CCCCC1 | -6.79%
30 | NC(=O)c1ccccc1NC(=O)CN1CCCCCC1 | 13.4%
31 | COc1cccc(C(=O)NCCCNC(=O)c2cccc(OC)c2)c1 | 12.4%
32 | O=[N+]([O-])c1ccc(CN2CCOCCOCCN(Cc3ccc([N+](=O)[O-])cc3)CCOCC2)cc1 | -86.9%
33 | CCCN(CCC)CCCNC(=O)c1cn(-c2ccc(OC)cc2)c(=O)c2ccccc12 | 1.46%
34 | Cc1ccc(CS(=O)(=O)c2ncn[nH]2)cc1 | 21%
35 | O=c1c([N+](=O)[O-])c(N2CCCC2)c2ccccc2n1-c1ccccc1 | 4.99%
36 | Cc1cccc(NC(=O)CN2CCN(C(=O)C3CCN(C(=O)/C=C/c4ccccc4)CC3)CC2)c1C | -56.6%
37 | CC(C)OP(=O)(OC(C)C)C(Nc1ccccc1)c1cccc([N+](=O)[O-])c1 (centres unmarked) | 12%
38 | CCCn1c(SCC(=O)Nc2nonc2C)nnc1-c1ccoc1C | 5.83%
39 | Cc1ccc(CN2CCN(Cc3ccc(C)s3)CC2CCO)cc1 (centres unmarked) | -67.3%
40 | Cn1c(CCN2CCOCC2)nc2cc(NS(=O)(=O)c3ccccc3)ccc21 | 6.09%
41 | C=C1CC2C3CC[C@@]4(OCOC45COCO5)[C@@]3(C)C(O)CC2[C@@]2(C)CCC(=O)C=C12 (some centres unmarked) | 13.6%
42 | COc1ccc(C(=O)C2CCCN(Cc3cccn3-c3ccc(Cl)cn3)C2)c(OC)c1 (centres unmarked) | -45.8%
43 | COc1ccc(CC2(CO)CCN(S(=O)(=O)N(C)C)CC2)cc1 | 14.7%
44 | COc1ccccc1/C=C/C=N/NC(=O)c1cccs1 | 16.1%

Row | SMILES | hERG current change (%, negative = inhibition) at 1uM
45 | Cc1ccc(S(=O)(=O)Nc2ccc3c(c2)nc(CCN2CCOCC2)n3C)cc1 | 6.29%
46 | O=C(NCCCn1ccnc1)/C(=C\c1ccccc1F)NC(=O)c1ccccc1 | -42.5%
47 | CCc1ccc(N2C(=O)NC(=O)C(CCc3ccncc3)(CCc3ccncc3)C2=O)cc1 | -41.1%
48 | COc1nc(N(C)S(=O)(=O)c2ccc(C)cc2)nc(C)c1Br | 16.5%
49 | COc1ccc(CC2(CO)CCN(Cc3cnn(C)c3C)CC2)cc1 | 6.81%
50 | CCc1ccc2oc(-c3cc(N)ccc3O)nc2c1 | 9.06%
51 | COc1ccc(CCN2C(=O)CSC2=S)cc1OC | 11.5%
52 | Cl.OC(COCc1ccc(Cl)cc1)CN1CCN(c2ccccn2)CC1 (centres unmarked) | -24.9%
53 | COc1cc(CN2CCN(c3ccccc3C)CC2)cc([N+](=O)[O-])c1O | 7.17%
54 | Cc1ccccc1C(=O)Nc1ccccc1C(=O)N1CCC(C)CC1 | 11.7%
55 | CCOC(=O)c1c(NC(=S)Nc2ccc(Cl)cc2)sc2c1CCN(C)C2 | -57.4%
56 | O=C(NC1CCN(Cc2ccccc2)CC1)C1CCN(c2nnc(-n3cccc3)s2)CC1 | -28.2%
57 | COc1cccc(N2CCN(S(=O)(=O)c3ccc(-c4coc(C)n4)cc3)CC2)c1 | 11.7%
58 | CCOc1ccc(-c2cc(C)[n+](CCN(CC)CC)c(-c3ccc(OCC)cc3)c2)cc1.[O-][Cl+3]([O-])([O-])[O-] | -19.3%
59 | Nc1nc(Cn2nnc(-c3ccccc3Cl)n2)nc(N2CCOCC2)n1 | -25.9%
60 | Fc1ccc(C(c2nnnn2Cc2cccs2)N2CCN(C3CCCCC3)CC2)cc1 (centres unmarked) | -46.6%
61 | Cc1cccc(NC(=O)c2cc(NC(=O)c3ccccc3)ccc2N2CCCCC2)c1 | 3.79%
62 | Cc1ccccc1NC(=O)N1CCC(C(=O)c2ccc(F)cc2)CC1 | 17.6%
63 | COc1ccc(CCNC(=O)CC(c2ccccc2)c2cccc(C)c2O)cc1OC (centres unmarked) | 6%
64 | CCn1c2ccccc2c2cc(NC(=O)CSc3nnnn3-c3ccccc3)ccc21 | 9.35%
65 | CS(=O)(=O)Nc1ccc(C2=NN(C(=O)c3ccco3)C(c3cccc(F)c3)C2)cc1 (centres unmarked) | -85.9%
66 | CCOC(=O)Cn1nnc(-c2cccc(OC)c2)n1 | 9.82%

Row | SMILES | hERG current change (%, negative = inhibition) at 1uM
67 | Cc1ccc(NS(=O)(=O)c2cc(NC(=O)c3cc4c(s3)CCCC4)ccc2C)c(C)c1 | 7.78%
68 | CCOc1cccc2sc(N(CCCN(C)C)C(=O)c3ccc(C(=O)c4ccccc4)cc3)nc12.Cl | -29.5%
69 | NC(=O)c1ccc(NC(=O)c2cc(S(=O)(=O)N3CCCCC3)ccc2N2CCOCC2)cc1 | 13.4%
70 | CCC(Oc1ccccc1)C(=O)N(C)CC(=O)N(CC(C)C)c1c(N)n(CC(C)C)c(=O)[nH]c1=O (centres unmarked) | 7.85%
71 | Fc1cccc(CCN2C(=S)NC[C@@H]2CC2CCCCC2)c1 | 8.53%
72 | CCOc1ccc(-n2c(-c3ccc(Cl)cc3)c[n+]3c2SCC3)cc1.[Br-] | -60.8%
73 | CNc1cccc2c1C(=O)c1ccccc1C2=O | 5.62%
74 | CC1CCCCC1NC(=O)CCNS(=O)(=O)c1ccc(Cl)cc1 (centres unmarked) | 7.29%
75 | O=C(/C=C/c1ccc(Cl)cc1)N1CCN(Cc2ccccc2)CC1 | -12.8%
76 | CC(CCc1ccccc1)NC(=O)C1CCCN(c2nnc(-n3cccc3)s2)C1 (centres unmarked) | -7.23%
77 | O=C(CCCCCn1c(SCc2ccncc2)nc2ccccc2c1=O)NCc1ccco1 | -88.4%
78 | O=C(CCn1c(=O)c2ccccc2n(Cc2cccnc2)c1=O)NCc1ccc2c(c1)OCO2 | 9.51%
79 | Cc1ccc(CCNC(=O)C2CCN(S(=O)(=O)N3CCC4(CC3)OCCO4)CC2)cc1 | 9.02%
80 | CCN(CC)CCNC(=O)c1[nH]c2ccc(OCc3ccccc3)cc2c1C | -61.3%
81 | CCOC(=O)C1(CCOc2ccccc2)CCN(Cc2ccc(O)cc2)CC1 | -84.8%
82 | C=Cc1ccc(COC(=O)c2cn(CC)c3nc(C)ccc3c2=O)cc1 | -21%
83 | CC(C)CCN1CCN(Cc2nc3ccccc3s2)CC1CCO (centres unmarked) | -8.09%
84 | O=C(Cc1ccccc1[N+](=O)[O-])NCCc1ccc(F)cc1 | 11.3%
85 | O=C(NCCN1CCN(C(=O)c2cc3ccccc3oc2=O)CC1)c1cc2ccccc2oc1=O | -0.615%
86 | Cc1ccc2nc(N3CCN(C(=O)c4cccs4)CC3)c(C#N)cc2c1 | -51.3%
